# Reference: PubChem BioAssay (Tox21)
# “And” between values parts separate entries of the source, which are not always exact repeats. Identical values can stand only once. Inconclusive results are not listed. A call without a number means that no potency is given here. The source made the active and inactive calls. The call rests on the fitted dose curve; in most records, active means well fitted cell-killing curve with a large enough effect in the repeat runs; inconclusive means weak or mixed curves, or effect the other way; inactive means no such curve, though single readings can be large or run the other way.
# Test: qHTS assay to identify small molecule antagonists of the progesterone receptor (PR) signaling pathway - cell viability counter screen (AID 1346798); further: nearly all actives have a fitted effect of over 50% in size
# Conditions: PR-UAS-bla HEK293T viability, CellTiter-Glo luminescence, 16 h; series mostly up to 92.4 µM
# Excerpt: National Center for Advancing Translational Sciences [NCATS]
# NIH Chemical Genomics Center [NCGC]
# U.S. Environmental Protection Agency [EPA]
# National Institutes of Environmental Health Sciences [NIEHS]
# National Toxicology Program [NTP]
# U.S. Food and Drug Administration [FDA]
# Progesterone receptor (PR), a nuclear hormone receptor, plays an important role in development, metabolic homeostasis and reproduction. It is activated by the steroid hormone progesterone. Endocrine disrupting chemicals (EDCs) and their interactions with steroid hormone receptors like PR causes disruption of normal endocrine function. To identify the compounds that inhibit PR signaling, a PR-UAS-bla GripTite cell line i.e. PR-UAS-bla HEK293T (Invitrogen, Carlsbad, CA, USA) containing a beta-lactamase reporter gene under the control of an UAS response element was used to screen Tox21 10K compound library. The cytotoxicity of the Tox21 compound library against the PR-bla cell line was tested in parallel by measuring the cell viability using CellTiter-Glo assay in the same wells.
# Tox21 Assay Protocol Summary:
# PR-UAS-bla HEK293T cells were dispensed at 3,000 cells/4 uL of assay medium containing 2% charcoal stripped FBS per well into black wall/clear-bottom 1536-well plates using a Multidrop Combi (ThermoFisher Scientific, Waltham, MA) dispenser. After the assay plates were incubated at a 37C and 5% CO2 for 4 hr, 23 nL of compounds dissolved in DMSO, positive controls or DMSO only was transferred to the assay plate by a Pintool station (Kalypsys, San Diego, CA), followed by addition of 1 uL of R5020 in assay medium using a Flying Reagent Dispenser (FRD, Aurora Discovery, San Diego, CA). The plates were incubated at 37C and 5% CO2 for 16 hr. Then 1 uL of LiveBLAzer B/G FRET substrate was added using a Flying Reagent Dispenser, the plates were incubated at room temperature for 2 hours, and fluorescence intensity was measured by an Envision plate reader (PerkinElmer, Shelton, CT). For cell viability readout that measures cytotoxicity, 4 uL/well of CellTiter-Glo reagent was added into the assay plates using a FRD. After 30 min incubation at room temperature, the luminescence intensity in the plates was measured using a ViewLux (PerkinElmer) plate reader.
# Potency means the concentration at half of the fitted maximal effect.
row,Compound,Potency
1,CCCBr,inactive
2,NCCc1cc(O)c(O)cc1O,inactive
3,COCc1cnc(C2=NC(C)(C(C)C)C(=O)N2)c(C(=O)O)c1 (stereo not given),inactive
4,CC(C)(C)NCC(O)c1ccccc1Cl (stereo not given),inactive
5,C1CCNCC1,inactive
6,c1ccc2c(c1)sc1ccccc12,inactive
7,O=C(O)c1ccc(=O)[nH]c1,inactive
8,COC1CC(=C(c2cccs2)c2cccs2)C[N+](C)(C)C1 (stereo not given),inactive
9,O=C(O)c1cc(I)cc(I)c1I,inactive
10,N#CC(C#N)=C(C#N)C#N,inactive
11,Nc1ccccc1C(=O)OCC(O)CO (stereo not given),inactive
12,CCNC(=O)NC(=O)/C(C#N)=N/OC,inactive
13,COC(=O)Cc1ccccc1,inactive
14,ClCc1ccccc1Cl,inactive
15,CNC(=O)Oc1cccc(N=CN(C)C)c1,inactive
16,CCCCC1C(=O)NC(=O)N(C2CCCCC2)C1=O (stereo not given),inactive
17,O=C(CCl)CCl,inactive
18,CC(O)CN1CCN(CC(=O)[O-])CCN(CC(=O)[O-])CCN(CC(=O)[O-])CC1.[Gd+3] (stereo not given),inactive
19,CCCC(C)(COC(N)=O)COC(=O)NC(C)C (stereo not given),inactive
20,OC[P+](CO)(CO)CO,inactive

row,Compound,Potency
1,Cc1nc2ccccc2c(=O)n1-c1ccccc1Cl,inactive
2,CC(=O)NNc1ccccc1,30.4 µM (active)
3,C#CC(O)(C=CCl)CC (stereo not given),inactive
4,c1ccc2sc(SNC3CCCCC3)nc2c1,inactive
5,COc1ccccc1N1CCNCC1,inactive
6,O=C(N/N=C/c1ccc([N+](=O)[O-])o1)c1cc([N+](=O)[O-])cc([N+](=O)[O-])c1O,inactive
7,CCCC[P+](CC)(CCCC)CCCC (tested in a mixture with another compound),inactive
8,C[C@@H]1C[C@@H]([C@H](O)CC2CC(=O)NC(=O)C2)C(=O)[C@@H](C)C1,inactive
9,CCCCCCCCn1sccc1=O,48.7 µM (active) and 1.14 µM (active)
10,CCc1cnc(C2=NC(C)(C(C)C)C(=O)N2)c(C(=O)O)c1 (stereo not given),inactive
11,CN(C)N,inactive
12,CC(Oc1cc(Cl)c(Cl)cc1Cl)C(=O)O (stereo not given),inactive
13,CCCCC(CC)COC(=O)c1c(Br)c(Br)c(Br)c(Br)c1C(=O)OCC(CC)CCCC (stereo not given),inactive
14,CC(C)(C)OOC(C)(C)CCC(C)(C)OOC(C)(C)C,inactive
15,C[N+]1(CCF)[C@@H]2CC[C@H]1CC(OC(=O)C(O)(c1ccccc1)c1ccccc1)C2 (stereo not given in full),inactive
16,Cc1cccc(C)c1NC1=NCCCS1,inactive
17,O=S(=O)(Cl)Cl,inactive
18,c1ccc2c(c1)-c1cccc3cccc-2c13,inactive
19,O=C(O)c1cc(Cl)ccc1Cl,inactive
20,CC(Cc1ccccc1)NCc1ccccc1Cl (stereo not given),inactive
